Experimental findings from PubChem BioAssay AID493233 (Broad Institute, 2011) are described below.

For this experiment, the target named is Protein RecA (Mycobacterium tuberculosis (strain ATCC 25618 / H37Rv)) (UniProt P9WHJ3). Description: GFP RecA biochemical assay with DTT, Mycobacterium tuberculosis H37Rv, confirmatory dose response (AID 493233).

Entries with a potency or affinity are not part of this list. Calls of active or inactive are those of the source. The rule behind the calls is not given here.

Sequence of Protein RecA (Mycobacterium tuberculosis (strain ATCC 25618 / H37Rv)) (P9WHJ3 whole entry, looked up): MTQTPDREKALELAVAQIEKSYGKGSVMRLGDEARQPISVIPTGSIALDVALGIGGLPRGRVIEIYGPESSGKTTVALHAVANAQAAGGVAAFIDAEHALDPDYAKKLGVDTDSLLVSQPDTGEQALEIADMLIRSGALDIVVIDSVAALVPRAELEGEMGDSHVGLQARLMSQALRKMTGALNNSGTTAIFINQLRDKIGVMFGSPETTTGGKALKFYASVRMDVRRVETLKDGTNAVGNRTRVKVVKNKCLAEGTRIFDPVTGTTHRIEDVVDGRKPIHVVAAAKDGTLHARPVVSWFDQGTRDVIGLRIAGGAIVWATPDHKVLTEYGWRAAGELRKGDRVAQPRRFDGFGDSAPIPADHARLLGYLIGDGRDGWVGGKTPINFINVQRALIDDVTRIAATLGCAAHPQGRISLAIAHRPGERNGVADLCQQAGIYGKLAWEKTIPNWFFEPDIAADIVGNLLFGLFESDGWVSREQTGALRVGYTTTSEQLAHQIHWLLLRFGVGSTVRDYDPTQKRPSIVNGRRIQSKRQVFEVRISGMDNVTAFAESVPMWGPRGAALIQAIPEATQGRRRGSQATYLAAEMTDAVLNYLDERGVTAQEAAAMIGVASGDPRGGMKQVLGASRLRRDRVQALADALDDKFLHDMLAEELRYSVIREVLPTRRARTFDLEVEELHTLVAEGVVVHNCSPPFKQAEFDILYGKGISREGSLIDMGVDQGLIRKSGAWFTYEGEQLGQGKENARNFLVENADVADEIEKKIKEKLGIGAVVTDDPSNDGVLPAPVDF

`Nc1cn(-c2ccccc2)nc1-c1ccc(F)cc1`: the call was inactive.

With `C/C(=N\NC(=O)c1ccncc1)c1cc2ccccc2oc1=O`, the compound was classed as inactive.
